Test results from PubChem BioAssay AID1159580 (chemical genetic matrix, 2015).
“And” between values parts separate entries of the source, which are not always exact repeats. Equal entries are not always repeated. Hit rate of the full screen: of about 5,500 compounds, about 2,000 (36%) were called active. Another 18% or so got no clear call; they are omitted. Rule as the data show it: active = normalized growth mostly below about 0.91 (no sharp cut-off); inconclusive = no clear call, values can overlap the other calls; inactive = mostly above about 0.92. The list shows a part of the results.

Test: chemical genetic growth profiling, strain panel (AID 1159580);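 also: tested at 20 µM; growth read once vehicle control cultures reached saturation at 30 °C; 1 = growth at the plate median or of vehicle wells; lower values mean less growth of the strain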
Details: S. cerevisiae deletion strains, growth OD

Measured: normalized growth

NC(N)=NC(=O)c1nc(Cl)c(N)nc1N
inactive: locus YAL013W, strain DEP1, active compounds read low 0.935 | locus YAL021C, strain ccr4, active compounds read low 0.977 | locus YAL026C, strain drs2, active compounds read low 1.01 | locus YAL030W, strain snc1, active compounds read low 1.01 | locus YAL040C, strain CLN3, active compounds read low 1 | locus YBL061C, strain skt5, active compounds read low 1.04 | locus YBR009C, strain hhf1, active compounds read low 1.01 | locus YBR021W, strain FUR4, active compounds read low 0.86 | locus YBR023C, strain chs3, active compounds read low 1.04 | locus YBR171W, strain sec66, active compounds read low 1.02 | locus YBR229C, strain ROT2, active compounds read low 1 | locus YBR231C, strain swc5, active compounds read low 1.02 | locus YBR279W, strain paf1, active compounds read low 1.01 | locus YCL011C, strain gbp2, active compounds read low 0.998 | locus YCL016C, strain dcc1, active compounds read low 0.997 | locus YCL029C, strain bik1, active compounds read low 1.02 | locus YCL061C, strain MRC1 (second series), active compounds read low 0.995 | locus YCL061C, strain MRC1, active compounds read low 1.03 | locus YCL069W, strain vba3, active compounds read low 1.02 | locus YCR088W, strain abp1, active compounds read low 1.03 | locus YDL005C, strain med2, active compounds read low 1.02 | locus YDL035C, strain GPR1, active compounds read low 0.983 | locus YDL040C, strain nat1, active compounds read low 1.02 | locus YDL074C, strain BRE1, active compounds read low 0.975 | locus YDL101C, strain DUN1, active compounds read low 1.03 | locus YDL185W, strain tfp1, active compounds read low 1.03 | locus YDL192W, strain arf1, active compounds read low 1.02 | locus YDR001C, strain nth1, active compounds read low 1.04 | locus YDR069C, strain doa4, active compounds read low 1.04 | locus YDR101C, strain arx1, active compounds read low 1.01 | locus YDR137W, strain rgp1, active compounds read low 1.02 | locus YDR159W, strain sac3, active compounds read low 1 | locus YDR162C, strain NBP2, active compounds read low 1.02 | locus YDR195W, strain ref2 1.04 | locus YDR297W, strain sur2, active compounds read low 1.02 | locus YDR318W, strain mcm21, active compounds read low 1.02 | locus YDR334W, strain swr1, active compounds read low 1.01 | locus YDR335W, strain msn5, active compounds read low 1.01 | locus YDR388W, active compounds read low 1.01 | locus YDR392W, strain spt3, active compounds read low 0.988 | locus YDR502C, strain sam2, active compounds read low 1.02 | locus YEL003W, strain gim4, active compounds read low 1.02 | locus YEL037C, strain rad23, active compounds read low 1.02 | locus YEL061C, strain CIN8 (second series), active compounds read low 1.03 | locus YEL061C, strain CIN8, active compounds read low 1 | locus YER002W, strain NOP16, active compounds read low 1 | locus YER015W, strain faa2, active compounds read low 1.03 | locus YER016W, strain bim1, active compounds read low 1.02 | locus YER110C, active compounds read low 1.02 | locus YER111C, strain swi4, active compounds read low 1.03 | locus YER155C, strain BEM2 (second series), active compounds read low 1.05 | locus YER155C, strain BEM2, active compounds read low 1.01 | locus YER167W, strain BCK2, active compounds read low 1 | locus YFR010W, strain ubp6, active compounds read low 1.01 | locus YGL078C, strain dbp3, active compounds read low 1.01 | locus YGL086W, strain mad1, active compounds read low 1.01 | locus YGL167C, strain pmr1, active compounds read low 1.04 | locus YGL173C, strain kem1, active compounds read low 1.04 | locus YGL227W, strain vid30, active compounds read low 1.03 | locus YGL240W, strain doc1, active compounds read low 1.05 | locus YGL248W, strain PDE1, active compounds read low 1.01 | locus YGL253W, strain hxk2, active compounds read low 1 | locus YGR135W, strain pre9, active compounds read low 0.987 | locus YGR229C, strain SMI1, active compounds read low 0.994 | locus YGR252W, strain gcn5, active compounds read low 0.896 | locus YHR013C, strain ard1, active compounds read low 0.998 | locus YHR027C, strain rpn1, active compounds read low 1.02 | locus YHR030C, strain SLT2, active compounds read low 1.01 and 1 | locus YHR079C, strain IRE1 (second series), active compounds read low 1.01 | locus YHR079C, strain IRE1, active compounds read low 1 | locus YHR094C, strain hxt1, active compounds read low 1.01 | locus YHR129C, strain ARP1, active compounds read low 1.02 | locus YHR142W, strain chs7, active compounds read low 1.02 | locus YHR200W, strain rpn10, active compounds read low 1.02 | locus YIL066C, strain RNR3, active compounds read low 1.02 | locus YIL073C, strain SPO22, active compounds read low 1 | locus YIL125W, strain kgd1, active compounds read low 1.01 | locus YIR030C, strain dcg1, active compounds read low 1.02 | locus YJL092W, strain hpr5, active compounds read low 1.01 | locus YJL095W, strain BCK1 (second series), active compounds read low 1.03 | locus YJL095W, strain BCK1, active compounds read low 0.962 and 1.01 | locus YJL115W, strain asf1, active compounds read low 1.02 | locus YJL129C, strain trk1, active compounds read low 1.04 | locus YJL134W, strain LCB3, active compounds read low 1 | locus YJL154C, strain vps35, active compounds read low 1.01 | locus YJL164C, strain tpk1, active compounds read low 0.995 | locus YJL166W, strain qcr8, active compounds read low 1.04 | locus YJL168C, strain set2, active compounds read low 1.02 | locus YJL187C, strain SWE1 (second series), active compounds read low 1.01 | locus YJL187C, strain SWE1, active compounds read low 1.02 | locus YJR043C, strain POL32, active compounds read low 1.02 | locus YJR066W, strain TOR1, active compounds read low 0.959 | locus YJR075W, strain HOC1, active compounds read low 1.02
